Source: PubChem
Sm TGR block: S. mansoni TGR enzyme inhibition. Q962Y6. purified TGR, DTNB reduction, TNB absorbance 405 nm. Potency, µM (titrated, usually from 114 µM), inactives show at the top dose activity change, negative = inhibition, most hits filed as inhibitors. actives 3% (n = 360,000). AID 485364; also: potency is read from the fitted curve at half-maximal effect; % is scaled to controls: 0 for no effect and ±100 for the full control effect; nearly all actives have a fitted effect of over 60% in size
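TGR 20 nM + NADPH 100 uM (dispensed conc.), cpd preinc 15 min RT; start with NADPH (500 uM addition) then DTNB (15 mM addition). Kinetic TNB absorbance, 405 nm filter. Four-parameter Hill fit across titration.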
SARS PLpro yeast: SARS-CoV PLP inhibition in yeast. S. cerevisiae expressing SARS-CoV PLpro, growth rescue. Potency, µM (series often up to 32.9 µM), inactives show top-dose activity, positive = growth rescue, actives largely listed as activators. actives 0.19% (n = 330,000); calls by dose curve; also: potency is read from the fitted curve at half-maximal effect; 0% is about no effect; nearly all actives have a fitted effect of over 55% in size
Pf growth 96h: inhibits malaria parasite growth, 96 h. P. falciparum luciferase reporter growth, 96 h. Potency, µM (doses to about 28.7 µM), for inactives: at the top dose activity change, negative = inhibition, actives largely listed as inhibitors. actives 6.9% (n = 320,000); also: potency is read from the fitted curve at half-maximal effect; % is scaled to controls: 0 for no effect and ±100 for the full control effect
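Compounds incubated with erythrocytes infected by luciferase-expressing P. falciparum (2% hematocrit, 0.05% parasitemia final) for 96 hours, 37 C in 5% CO2. Growth inhibition scored as decreased luciferase luminescence.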
Pf growth 48h: P. falciparum growth inhibition at 48 hours (one generation); P. falciparum luciferase growth in erythrocytes, 48 h; Potency, µM (highest dose often 28.7 µM), for the others: top-dose activity change, negative = inhibition, usual class: inhibitors; actives 5.9% (n = 310,000); AID 504832; also: potency is read from the fitted curve at half-maximal effect; % is scaled to controls: 0 for no effect and ±100 for the full control effect
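A one-generation exposure of luciferase-tagged malaria parasites in RPMI 1640/Albumax erythrocyte culture, 37 C and 5% CO2. Inhibition is inferred from decreased luminescence after adding detection reagent.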
HCMV antiviral: blocks human cytomegalovirus replication; HFF cells, HCMV-luciferase reporter, 72 h; active compounds read low; activity change, negative = inhibition, % at 57.5 µM; actives 4.5% (n = 410,000); AID 1259415; in the data active = activity change below about -60%; inconclusive = no clear call, values can overlap the other calls; inactive = above about -39%; also: % is scaled to controls: 0 for no effect and ±100 for the full control effect
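Human foreskin fibroblasts infected with luciferase-reporter HCMV at MOI 1 PFU/cell, compounds at two doses. Luciferase measured 72 h post infection; normalized to buffer-only basal and Salinomycin (10uM) controls.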
HCV inhibitor: blocks hepatitis C virus; Huh7.5.1 HCVcc-Cre infection, luciferase reporter, 44 h; Potency, µM (highest dose often 41.8 µM), for the others: at the highest dose activity change, negative = inhibition, hits mostly inhibitors; actives 3.4% (n = 340,000); AID 651820; also: potency is read from the fitted curve at half-maximal effect; % is scaled to controls: 0 for no effect and ±100 for the full control effect
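Antiviral activity was scored by luciferase reporter output from cells infected with HCVcc-Cre (~0.5 moi) in presence of compound, 44 h infection period, cells seeded 1,000/well 4 h prior.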
An asterisk follows results filed as active; ? = inconclusive; nt = not tested or not shown; [ ] = remark or other dose. Shown are actives, neighbours in structure and some others; about 15% of the full set was active somewhere. Unless noted, calls follow the shape of the dose curve; as a rule, active = well fitted curve in the direction sought with a large enough effect; inconclusive = small, poorly fitted or top-dose-only effect, or another doubt; inactive = no such curve, though single readings can be large; an effect the other way counts as inactive or inconclusive.

SMILES	Sm TGR block	SARS PLpro yeast	Pf growth 96h	Pf growth 48h	HCMV antiviral	HCV inhibitor
Nc1cc(=O)[nH]c(SCC(=O)N2CCC(Cc3ccccc3)CC2)n1	0.4%	-0.3%	-28.0%	?	-0.2	14.1µM*
CC12CCC(C1)C(C)(C)C2=O (stereo unspecified)	nt	nt	-7.6%	4.6%	nt	nt
Cc1ccc(N=Nc2ccc3ccccc3c2O)cc1	-0.7%	3.2%	122.3%	93.6%	?	-1.5%
CC(=O)c1ccc(C(=O)Nc2sc3c(c2C(N)=O)CCN(Cc2ccccc2)C3)cc1	-0.7%	4.4%	?	?	-74.1*	nt
COCCCn1c(SCC(=O)Nc2ccc(C(=O)OC)cc2)nc2ccccc2c1=O	-3.5%	2.2%	?	8.28µM*	-20.6	-13.2%
COCCN1C(=O)c2ccccc2C1c1nnnn1Cc1ccccc1 (stereo unspecified)	nt	nt	nt	nt	-0.6	nt
Oc1ccc(Cl)cc1CNCc1ccc(F)c(F)c1	-15.5%	2.7%	5.22µM*	3.29µM*	-4.1	6.8%
CCC(CC)NCC(O)COc1ccc(Br)cc1 (stereo unspecified)	6.8%	-1.3%	7.38µM*	3.7µM*	-31.0	?
COc1ccc2sc(NC(=O)NC(=O)c3c(Cl)cccc3Cl)nc2c1	-1.1%	-0.3%	8.28µM*	10.4µM*	20.6	-17.3%
CCCCNC(=S)Nc1ccc([N+](=O)[O-])cc1	?	-71.8%	4.7%	?	-75.4*	?
COc1cc2c(cc1NC(=O)Nc1cccc(C)c1)oc1ccccc12	-3.0%	-3.9%	nt	3.4%	2.7	?
CC(=O)Nc1ccc(S(=O)(=O)N2CCC(C(=O)NCCc3ccc(Cl)cc3)CC2)cc1	-10.4%	-0.5%	?	?	-32.1	3.9%
Cc1cc(C)cc(OCC(=O)Nc2ccc3c(c2)OCCO3)c1	-1.5%	-4.9%	-27.8%	24.7%	?	-17.4%
Nc1c(C(=O)O)sc2nc(-c3ccccc3)c3c(c12)CCCC3	?	2.2%	?	3.1%	-31.5	4.6%
CC(Nc1nc(N2CCN(S(C)(=O)=O)CC2)nc2ccccc12)c1ccccc1 (stereo unspecified)	-1.8%	-12.8%	?	7.38µM*	63.4	-29.0%
Cc1ccc(-c2nnc(Nc3ccccc3)o2)cc1	-31.8%	-6.2%	?	-90.3%	?	-9.9%
CCOc1ccc(NC(=O)Cn2c3ncccc3c(=O)n2-c2ccc(CC)cc2)cc1	-1.3%	nt	nt	nt	-28.3	nt
CC1(C)Nc2ccc(O)cc2-c2c1ssc2=S	-25.4%	8.1%	8.28µM*	?	-39.6	?
Cc1ccc(-n2ncc(C(=O)Nc3cc(Cl)ccc3Cl)c2C2CCNCC2)cc1	0.0%	2.7%	31.7%	?	-87.2*	12.6µM*
Oc1c(Br)cc(Br)cc1-c1nc2ccccc2s1	44.7µM*	nt	nt	nt	29.1	nt
O=C1CC(NCCC2=CCCCC2)C(=O)N1c1cccc(Cl)c1Cl (stereo unspecified)	?	-17.7%	54.2%	?	nt	nt
Cc1cccc(C(=O)NCC(=O)Nc2ccncc2)c1	-1.1%	nt	12.7%	1.0%	-31.2	-11.9%
COc1cccc(-c2cc3nc4c(c(N5CCC6(CC5)OCCO6)n3n2)CCC4)c1	nt	0.1%	?	?	7.8	15.8µM*
O=C1C=C(NCc2ccccc2)c2ccccc2C1=O	28.2µM*	-3.6%	-4.6%	?	-83.9*	?
OCCNCc1cccc2ccccc12	6.0%	-0.1%	-27.9%	24.1%	-4.3	-11.4%
SMILES	Sm TGR block	SARS PLpro yeast	Pf growth 96h	Pf growth 48h	HCMV antiviral	HCV inhibitor
CCCCNc1ncnc2sc3c(c12)CCN(CCC)C3	4.4%	0.4%	?	?	-62.0*	?
COc1cc(C(=O)Nc2ccc(N(C)C)cc2)c([N+](=O)[O-])cc1OC	2.0%	1.1%	7.9%	75.6%	-8.3	-12.1%
CCc1cc(C(=O)N(C)CC(=O)Nc2c(Cl)cccc2Cl)sc1C	-4.9%	-4.1%	-87.6%	?	-67.0*	-27.4%
CC(=O)Oc1c(C)c2c3c(c1OC(C)=O)[C@@H](C)CC[C@@H]3[C@@H](C)C[C@H]2C=C(C)C	?	-0.4%	?	11.7µM*	-9.8	-29.2%
COCCn1c(C)cc(C(=O)CSc2nc3ccccc3o2)c1C	-5.9%	-2.5%	147.3%	111.4%	-17.7	?
S=C(NCC1CCCO1)N1CCN(c2ccccc2)CC1 (stereo unspecified)	-2.2%	-3.7%	4.65µM*	30.8%	-31.2	5.3%
COc1ccc(C(=O)OCC(=O)N2CCN(S(=O)(=O)c3ccc(C)cc3)CC2)cc1[N+](=O)[O-]	nt	nt	nt	nt	2.7	6.0%
CC1CC(Nc2ccccc2)c2ccccc2N1C(=O)c1ccccc1F (stereo unspecified)	3.0%	-2.0%	-1.9%	23.5%	-66.7*	1.9%
COc1ccccc1/C=N/Nc1cc(C)nc(N2CCOCC2)n1	8.3%	1.0%	?	?	35.7	-28.1%
OCCOc1ccccc1	1.4%	-2.1%	0.0%	-14.5%	10.1	27.0%
Cc1cccc(C(=O)Oc2cccc3c(O)cccc23)c1	?	-19.4%	?	?	-28.5	2.0%
CC(C)OC(=O)C1C2C=CC3(CN(C(C)c4ccc(Br)cc4)C(=O)C13)O2 (stereo unspecified)	2.1%	-3.6%	10.4µM*	nt	4.2	3.7%
COc1cccc(C(=O)N2c3nc(-c4ccco4)nn3C3(CCCCC3)[C@@H]3CCCC[C@@H]32)c1	7.94µM*	nt	nt	nt	-64.2*	nt
CCCCC(=O)NC(=S)Nc1ccc(S(=O)(=O)N2CCCC2)cc1	7.2%	7.5%	-10.0%	-1.4%	6.6	-5.9%
c1ccc(-c2nc(NCCCN3CCOCC3)c3ccccc3n2)cc1	-16.0%	2.5%	nt	?	75.9	?
Cc1ccc(C(=O)C(C)CN2CCCCC2)cc1 (stereo unspecified)	nt	nt	13.5µM*	13.5µM*	9.0	nt
CCCCN(C)CCCNC(=O)Cn1ncc2c3ccccc3n(Cc3ccccc3)c2c1=O	-15.3%	nt	nt	nt	-2.6	nt
Cc1cccc(-c2cc3nc4c(c(NCc5ccco5)n3n2)CCCC4)c1	0.0%	-41.0%	0.0%	-10.5%	3.0	7.08µM*
CC(=O)Nc1ccccc1-c1nc2ccc(C(=O)N3CCN(c4ccccc4)CC3)cc2[nH]c1=O	-29.5%	-2.1%	?	-2.4%	49.2	3.9%
C1CCN(CCCNC2C3CC4CC(C3)CC2C4)C1 (stereo unspecified)	-4.7%	9.8%	?	?	-84.0*	2.51µM*
O=C(Nc1nc2ccccc2s1)c1cccn(Cc2ccccc2)c1=O	-0.6%	nt	nt	nt	60.2	nt
CCCC(=O)N(c1ccc2oc3c(c2c1)CCCC3)S(=O)(=O)c1cc(C)ccc1C	6.6%	nt	nt	nt	3.4	nt
CCCNC(=O)c1ccc2c(=O)c(O)c(-c3ccc(C)cc3)[nH]c2c1	10.2%	?	?	?	-30.1	-20.1%[8.37 µM]
